Source: PubChem BioAssay (NCI)
The panel holds about 83,000 compounds, 20% with a hit somewhere; the sample as a whole holds those more often.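 Note: values are percent growth. 100 is the growth of untreated cells, values between 100 and 0 indicate rising inhibition; between -100 and 0 indicates cell death.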 The source made the active and inactive calls. How the source made its calls: active means growth percent below 10; inactive means the rest.

Assays:
Assay in all cases: NCI-60 one-dose screen, 48 h (100 = growth as untreated, 0 = no growth, -100 = all killed)
Conditions in all cases: 10 µM unless noted
HCT-15 colon = system: HCT-15 colon
HT29 colon = system: HT29 colon
SNB-75 CNS = system: SNB-75 CNS
SNB-19 CNS = system: SNB-19 CNS
U251 CNS = system: U251 CNS
PC-3 prostate = system: PC-3 prostate
SK-MEL-5 melanoma = system: SK-MEL-5 melanoma
UACC-62 melanoma = system: UACC-62 melanoma
LOX IMVI melanoma = system: LOX IMVI melanoma
SK-MEL-28 melanoma = system: SK-MEL-28 melanoma
SK-MEL-2 melanoma = system: SK-MEL-2 melanoma
EKVX NSCLC = system: EKVX NSCLC
SN12C renal = system: SN12C renal
UO-31 renal = system: UO-31 renal
TK-10 renal = system: TK-10 renal
ACHN renal = system: ACHN renal
CAKI-1 renal = system: CAKI-1 renal
A498 renal = system: A498 renal
CCRF-CEM leukemia = system: CCRF-CEM leukemia
MOLT-4 leukemia = system: MOLT-4 leukemia

Measured: growth

CC1CCN(S(=O)(=O)c2ccc(S(=O)(=O)N3CCCC(c4nc5c(nnn5Cc5cccc(Cl)c5)c(=O)[nH]4)C3)cc2)CC1 (stereo not given)
inactive: HCT-15 colon 36.1% | HT29 colon 17.1% | SNB-75 CNS 21.6% | SNB-19 CNS 67.6% | U251 CNS 45.1% | PC-3 prostate 47% | SK-MEL-5 melanoma 24.1% | UACC-62 melanoma 40.2% | LOX IMVI melanoma 42.4% | SK-MEL-28 melanoma 62% | SK-MEL-2 melanoma 46.9% | EKVX NSCLC 69.1% | SN12C renal 47.3% | UO-31 renal 43.1% | TK-10 renal 71.5% | ACHN renal 71.7% | CAKI-1 renal 22.2% | A498 renal 38% | CCRF-CEM leukemia 15.2% | MOLT-4 leukemia 19.2%

CCOC(=O)Cc1cnc(N/N=C(\C)c2cc3ccccc3o2)s1
inactive: HCT-15 colon 105% | HT29 colon 85.5% | SNB-75 CNS 105% | SNB-19 CNS 95% | U251 CNS 91.3% | PC-3 prostate 78% | SK-MEL-5 melanoma 99.3% | UACC-62 melanoma 86.3% | LOX IMVI melanoma 86% | SK-MEL-28 melanoma 110% | SK-MEL-2 melanoma 113% | EKVX NSCLC 85.1% | SN12C renal 99.1% | UO-31 renal 64.7% | TK-10 renal 144% | ACHN renal 90.7% | CAKI-1 renal 81.6% | A498 renal 113% | CCRF-CEM leukemia 92.5% | MOLT-4 leukemia 55.5%

Ic1ccc(OCCCCn2ccnc2)cc1
inactive: HCT-15 colon 74.5% | HT29 colon 27.5% | SNB-75 CNS 64.5% | SNB-19 CNS 65.2% | U251 CNS 67.8% | PC-3 prostate 48.6% | SK-MEL-5 melanoma 79.6% | UACC-62 melanoma 40.6% | LOX IMVI melanoma 80.3% | SK-MEL-28 melanoma 55.9% | SK-MEL-2 melanoma 80.7% | EKVX NSCLC 62.1% | SN12C renal 76.6% | UO-31 renal 63.8% | TK-10 renal 45.3% | ACHN renal 59.4% | CAKI-1 renal 70% | A498 renal 36.2% | CCRF-CEM leukemia 55.1% | MOLT-4 leukemia 82.2%

CN1CCc2nc3sc(C(N)=O)c(N)c3c(-c3cccs3)c2C1
active: SK-MEL-5 melanoma -58.7% | LOX IMVI melanoma 7.95% | SK-MEL-28 melanoma 5.5% | UO-31 renal 4.13% | ACHN renal 8.41% | A498 renal -1.55%
inactive: HCT-15 colon 33% | HT29 colon 42.6% | SNB-75 CNS 25.2% | SNB-19 CNS 37.9% | U251 CNS 27.4% | PC-3 prostate 32.5% | UACC-62 melanoma 19.5% | SK-MEL-2 melanoma 27.3% | EKVX NSCLC 47.7% | SN12C renal 29.1% | TK-10 renal 43% | CAKI-1 renal 38.8% | CCRF-CEM leukemia 19.3% | MOLT-4 leukemia 62.1%

COc1ccc(C2=Nc3c(N)nc(N)nc3NC(c3cccc(Nc4ccnc5cc(C(F)(F)F)ccc45)c3)C2)cc1 (stereo not given)
inactive: HCT-15 colon 36.6% | HT29 colon 30.4% | SNB-75 CNS 65.6% | SNB-19 CNS 73.1% | U251 CNS 60.4% | PC-3 prostate 48.4% | SK-MEL-5 melanoma 61.4% | UACC-62 melanoma 88.9% | LOX IMVI melanoma 65.3% | SK-MEL-28 melanoma 91.5% | SK-MEL-2 melanoma 75.5% | EKVX NSCLC 72.3% | SN12C renal 75.7% | UO-31 renal 70% | TK-10 renal 108% | ACHN renal 96.4% | CAKI-1 renal 60.7% | A498 renal 84.7% | CCRF-CEM leukemia 53.9% | MOLT-4 leukemia 24.3%

CCCCCCCCCCC(CN(CC)CC)C(O)c1ccccc1 (stereo not given)
inactive: HCT-15 colon 13.5% | SNB-75 CNS 49.4% | SNB-19 CNS 51.5% | U251 CNS 12.9% | PC-3 prostate 25.9% | SK-MEL-2 melanoma 65.8% | EKVX NSCLC 41.8% | SN12C renal 57.1% | UO-31 renal 24.4% | TK-10 renal 45.3% | ACHN renal 31.6% | CAKI-1 renal 45.5% | A498 renal 56.4%
active: HT29 colon -2.44% | SK-MEL-5 melanoma -93.8% | UACC-62 melanoma -44.3% | LOX IMVI melanoma -82% | SK-MEL-28 melanoma -61.6% | CCRF-CEM leukemia 4.36% | MOLT-4 leukemia -15.2%

CCOC(=O)c1cc(C(=O)c2cc(OC)c(OC)c(OC)c2)n2ncccc12
active: HT29 colon 3.66% | A498 renal -5.24%
inactive: HCT-15 colon 24% | SNB-75 CNS 34% | SNB-19 CNS 38.9% | U251 CNS 14.8% | PC-3 prostate 21.1% | SK-MEL-5 melanoma 25.9% | UACC-62 melanoma 29.5% | LOX IMVI melanoma 42.5% | SK-MEL-28 melanoma 67.7% | SK-MEL-2 melanoma 57.7% | EKVX NSCLC 37.6% | SN12C renal 53.6% | UO-31 renal 39.8% | TK-10 renal 54% | ACHN renal 51.6% | CAKI-1 renal 38.1% | CCRF-CEM leukemia 11% | MOLT-4 leukemia 18.5%

COc1ccc(OC)c(Nc2nnc(-c3ccc(O)c(OC)c3)o2)c1
active: A498 renal 6.18%
inactive: HCT-15 colon 46.5% | HT29 colon 99% | SNB-75 CNS 15.2% | SNB-19 CNS 70% | U251 CNS 65.1% | PC-3 prostate 74.8% | SK-MEL-5 melanoma 71.6% | UACC-62 melanoma 96.7% | LOX IMVI melanoma 43.3% | SK-MEL-28 melanoma 108% | SK-MEL-2 melanoma 96.3% | EKVX NSCLC 82.5% | SN12C renal 34% | UO-31 renal 20.3% | TK-10 renal 14.8% | ACHN renal 37.9% | CAKI-1 renal 30.4% | CCRF-CEM leukemia 88.6% | MOLT-4 leukemia 60.8%

Clc1ccc2c(c1)C(c1c[nH]c3ccccc13)(c1c[nH]c3ccccc13)CCO2
inactive: HCT-15 colon 87.1% | SNB-75 CNS 68.4% | SNB-19 CNS 97.4% | U251 CNS 46.8% | PC-3 prostate 35.3% | SK-MEL-5 melanoma 83.8% | UACC-62 melanoma 57% | LOX IMVI melanoma 79.4% | SK-MEL-28 melanoma 95.3% | EKVX NSCLC 81.9% | SN12C renal 85.3% | UO-31 renal 54.2% | ACHN renal 76.8% | CAKI-1 renal 78.2% | A498 renal 101% | CCRF-CEM leukemia 45.1% | MOLT-4 leukemia 32.4%
active: HT29 colon -46.2% | SK-MEL-2 melanoma -52% | TK-10 renal -43.1%

O=C(/C=C(/C=C/c1ccc2[nH]ccc2c1)OB(F)F)/C=C/c1ccc2[nH]ccc2c1
inactive: SNB-75 CNS 23.1% | SNB-19 CNS 12.9% | SK-MEL-5 melanoma 12.2% | SK-MEL-28 melanoma 22% | SK-MEL-2 melanoma 25.8% | SN12C renal 10% | A498 renal 32.5%
active: HCT-15 colon -52.9% | HT29 colon -55.7% | U251 CNS -84.1% | PC-3 prostate -6.64% | UACC-62 melanoma -21.5% | LOX IMVI melanoma -64.3% | EKVX NSCLC 4.65% | UO-31 renal 2.63% | TK-10 renal 5.77% | ACHN renal -22.4% | CAKI-1 renal -14.5% | CCRF-CEM leukemia -19.9% | MOLT-4 leukemia -4.43%

Oc1c(Br)cc(Br)c2ccc(Cn3cc(-c4ccc(C(F)(F)F)cc4)nn3)nc12
inactive: HCT-15 colon 25.2% | HT29 colon 59% | SNB-75 CNS 77.2% | SNB-19 CNS 94% | U251 CNS 102% | PC-3 prostate 77.6% | SK-MEL-5 melanoma 98.2% | UACC-62 melanoma 67.8% | LOX IMVI melanoma 11.5% | SK-MEL-28 melanoma 48.1% | SK-MEL-2 melanoma 90.9% | EKVX NSCLC 83.6% | SN12C renal 71% | UO-31 renal 63.5% | TK-10 renal 99.1% | ACHN renal 26.4% | CAKI-1 renal 13.2% | A498 renal 96.8% | MOLT-4 leukemia 11.3%
active: CCRF-CEM leukemia 2.97%

COc1ccc2[nH]c(C(=O)N3CCN(C(=O)OCc4ccc5c(Cl)cc(Cl)c(O)c5n4)CC3)cc2c1
inactive: SNB-19 CNS 35.3%
active: HCT-15 colon -44.2% | HT29 colon -67.1% | SNB-75 CNS -98.5% | U251 CNS -97.9% | PC-3 prostate -73.4% | SK-MEL-5 melanoma -99% | UACC-62 melanoma -97.4% | LOX IMVI melanoma -95.3% | SK-MEL-28 melanoma -95.8% | SK-MEL-2 melanoma -77.2% | EKVX NSCLC -76.6% | SN12C renal -83.8% | UO-31 renal -100% | TK-10 renal -99.2% | ACHN renal -100% | CAKI-1 renal -95.6% | A498 renal -13.8% | CCRF-CEM leukemia -9.25% | MOLT-4 leukemia -6.74%

COc1cc(-c2nccc3[nH]c(-c4ccc5cc[nH]c5c4)nc23)cc(OC)c1OC
active: HCT-15 colon -7.01% | HT29 colon -37.8% | U251 CNS -16.3% | PC-3 prostate -0.946% | SK-MEL-5 melanoma -38.4% | LOX IMVI melanoma -67.5% | ACHN renal 2.78% | A498 renal -2.61% | CCRF-CEM leukemia 5.28%
inactive: SNB-75 CNS 18.9% | SNB-19 CNS 34.8% | UACC-62 melanoma 27.4% | SK-MEL-28 melanoma 42.1% | SK-MEL-2 melanoma 15.2% | EKVX NSCLC 30.9% | SN12C renal 30.9% | UO-31 renal 13.6% | TK-10 renal 10.7% | CAKI-1 renal 29.7% | MOLT-4 leukemia 18.5%

O=C1Nc2ccccc2/C1=C/c1cccn1CCCCn1c2ccccc2c(=O)c2ccccc21
inactive: HCT-15 colon 31.7% | HT29 colon 89.1% | SNB-75 CNS 78% | SNB-19 CNS 98.4% | U251 CNS 95.1% | PC-3 prostate 55.1% | SK-MEL-5 melanoma 38.6% | UACC-62 melanoma 51.8% | LOX IMVI melanoma 82.5% | SK-MEL-28 melanoma 105% | SK-MEL-2 melanoma 84% | EKVX NSCLC 86.1% | SN12C renal 97.9% | UO-31 renal 49.7% | TK-10 renal 104% | ACHN renal 76.3% | CAKI-1 renal 69.5% | A498 renal 109% | CCRF-CEM leukemia 52.8% | MOLT-4 leukemia 47.7%

Clc1cccc(Nc2ncnc3ccc(-c4cnc5[nH]ccc5c4)cc23)c1
inactive: HCT-15 colon 69.4% | HT29 colon 54.1% | SNB-75 CNS 84.7% | SNB-19 CNS 82.3% | U251 CNS 72.9% | PC-3 prostate 70.5% | SK-MEL-5 melanoma 75.4% | UACC-62 melanoma 90.2% | LOX IMVI melanoma 86.2% | SK-MEL-28 melanoma 96% | SK-MEL-2 melanoma 81.3% | EKVX NSCLC 10% | SN12C renal 77.3% | UO-31 renal 54.9% | TK-10 renal 14.4% | ACHN renal 47.1% | CAKI-1 renal 49% | A498 renal 23.1% | CCRF-CEM leukemia 66.7% | MOLT-4 leukemia 50.1%

CSc1nc(N)c(NS(=O)(=O)c2ccc(C(C)=O)cc2)c(=O)[nH]1
inactive: HCT-15 colon 98.4% | HT29 colon 103% | SNB-75 CNS 87.6% | SNB-19 CNS 107% | U251 CNS 112% | PC-3 prostate 102% | SK-MEL-5 melanoma 97.5% | UACC-62 melanoma 98.3% | LOX IMVI melanoma 101% | SK-MEL-28 melanoma 104% | SK-MEL-2 melanoma 100% | EKVX NSCLC 97.2% | SN12C renal 101% | UO-31 renal 100% | TK-10 renal 119% | ACHN renal 108% | CAKI-1 renal 90.1% | A498 renal 105% | CCRF-CEM leukemia 109% | MOLT-4 leukemia 112%
